Ten compounds from PubChem BioAssay (Tox21) can be followed below.

The structures appear in SMILES notation. “And” between values parts separate entries of the source, which are not always exact repeats. Identical values can stand only once. Inconclusive results are not listed. Where a structure was tested more than once in an assay, its records may differ in their call. The source made the active and inactive calls. The call rests on the fitted dose curve; in most records, active means well fitted curve in the direction sought with a large enough effect in the repeat runs; inconclusive means weak or mixed curves; inactive means no such curve, though single readings can be large; an effect the other way counts as inactive or inconclusive.

Assay [1] in a line: A CellTox Green Cytotoxicity Assay to monitor cytotoxicity in HEK293 cells - 40 hour (AID 1224871). Further: nearly all actives have a fitted effect of over 45% in size. The essentials: (§1)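 Cytotoxicity was tracked continuously in HEK293 cells by a DNA-binding dye excluded from viable cells. Compounds were transferred in DMSO 5 h after seeding; fluorescence was recorded at intervals up to 40 h.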
Assay [2] in a line: qHTS RealTime-Glo MT Cell Viability Assay in HepG2 cells - 8 hour (AID 1224873). Further: nearly all actives have a fitted effect of over 55% in size. In a few lines: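 HepG2 cells (600/well) mixed with RealTime-Glo MT reagent, settled 5 h at 37 C/5% CO2 before compound addition. Nonlytic NanoLuc luminescence from viable-cell prosubstrate reduction read repeatedly during 40 h treatment at 37 C.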
(qHTS replaces the single test concentration by a dilution series.)

The nature of assay [3]: qHTS RealTime-Glo MT Cell Viability Assay in HEK293 cells - 40 hour (AID 1224874). Further: nearly all actives have a fitted effect of over 50% in size. Further: potency means the concentration at half of the fitted maximal effect. As to conditions: RealTime-Glo luminescence; max response: stronger effect = lower value. The essentials: (§2)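 Nonlytic bioluminescent viability monitoring. HEK293 at 600 cells/well with reagent; 5 h settle; compound transfer by pintool; plates held at 37 C and read at set time points.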
The nature of assay [4]: A CellTox Green Cytotoxicity Assay to monitor cytotoxicity in HEK293 cells - 24 hour (AID 1224875). Further: series mostly up to about 77 µM; nearly all actives have a fitted effect of over 45% in size. In a few lines:
as §1

Assay [5] can be described thus: A CellTox Green Cytotoxicity Assay to monitor cytotoxicity in HepG2 cells - 16 hour (AID 1224876). Further: nearly all actives have a fitted effect of over 45% in size. Further: potency means the concentration at half of the fitted maximal effect. In a few lines: (§3)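 Real-time, homogeneous cytotoxicity readout: dead-cell DNA staining by CellTox Green in HepG2 monolayers, fluorescence measured at timed intervals up to 40 h of continuous compound exposure.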
Assay [6] is described as follows: qHTS RealTime-Glo MT Cell Viability Assay in HepG2 cells - 32 hour (AID 1224877). Further: nearly all actives have a fitted effect of over 55% in size. Further: potency means the concentration at half of the fitted maximal effect. The essentials: (§4)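 HepG2 suspension premixed with RealTime-Glo reagents is plated at 600 cells per well and left 5 h at 37 C/5% CO2. Compounds in DMSO then go in, and bioluminescence reflecting viable cell number is recorded over 40 h.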
A short description of assay [7]: A CellTox Green Cytotoxicity Assay to monitor cytotoxicity in HepG2 cells - 24 hour (AID 1224878). Further: nearly all actives have a fitted effect of over 45% in size. Further: potency means the concentration at half of the fitted maximal effect. The essentials:
as §3

Assay [8] can be described thus: A CellTox Green Cytotoxicity Assay to monitor cytotoxicity in HepG2 cells - 40 hour (AID 1224879). Further: nearly all actives have a fitted effect of over 40% in size. The essentials:
as §3

Assay [9] is described as follows: qHTS RealTime-Glo MT Cell Viability Assay in HEK293 cells - 0 hour (AID 1224880). The essentials: as §2
Assay [10] can be described thus: A CellTox Green Cytotoxicity Assay to monitor cytotoxicity in HEK293 cells - 32 hour (AID 1224881). Further: nearly all actives have a fitted effect of over 40% in size. In a few lines: as §1
The nature of assay [11]: A CellTox Green Cytotoxicity Assay to monitor cytotoxicity in HepG2 cells - 0 hour (AID 1224882). Further: nearly all actives have a fitted effect of over 35% in size. The essentials:
as §3

Assay [12] in a line: A CellTox Green Cytotoxicity Assay to monitor cytotoxicity in HepG2 cells - 32 hour (AID 1224883). Further: nearly all actives have a fitted effect of over 50% in size. Further: potency means the concentration at half of the fitted maximal effect. In a few lines: as §3
A short description of assay [13]: A CellTox Green Cytotoxicity Assay to monitor cytotoxicity in HEK293 cells - 8 hour (AID 1224884). Further: nearly all actives have a fitted effect of over 35% in size. The essentials:
as §1

Assay [14] is described as follows: qHTS RealTime-Glo MT Cell Viability Assay in HepG2 cells - 16 hour (AID 1224885). Further: nearly all actives have a fitted effect of over 50% in size. The essentials:
as §4

A short description of assay [15]: qHTS RealTime-Glo MT Cell Viability Assay in HEK293 cells - 24 hour (AID 1224886). Further: top concentration of the series differs between compounds; nearly all actives have a fitted effect of over 50% in size. The essentials:
(§5)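 Reads taken at 0, 8, 16, 24, 32 and 40 h from the same wells. HEK293 cells (600/well) carried RealTime-Glo reagents from seeding, with compound added after a 5 h settle at 37 C.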

The nature of assay [16]: A CellTox Green Cytotoxicity Assay to monitor cytotoxicity in HEK293 cells - 16 hour (AID 1224888). Further: nearly all actives have a fitted effect of over 35% in size. The essentials:
as §1

Assay [17] can be described thus: qHTS RealTime-Glo MT Cell Viability Assay in HepG2 cells - 0 hour (AID 1224889). Further: nearly all actives have a fitted effect of over 50% in size. Further: potency means the concentration at half of the fitted maximal effect. The essentials: as §4
The nature of assay [18]: qHTS RealTime-Glo MT Cell Viability Assay in HEK293 cells - 16 hour (AID 1224872). Further: nearly all actives have a fitted effect of over 50% in size. Further: potency means the concentration at half of the fitted maximal effect. The essentials:
as §5

Assay [19] in a line: A CellTox Green Cytotoxicity Assay to monitor cytotoxicity in HepG2 cells - 8 hour (AID 1224890). Further: nearly all actives have a fitted effect of over 45% in size. In a few lines: as §3
Assay [20] can be described thus: qHTS RealTime-Glo MT Cell Viability Assay in HEK293 cells - 8 hour (AID 1224887). The essentials:
as §2
On the % scale 0 is the no-effect control and ±100 the full control effect.

Take `CN(C)CCN(Cc1cccs1)c1ccccn1`: the Potency entry in [1], in assay [2], in [4], in assay [5], in assay [6] and in assay [7] was “inactive” each time. The Potency entry in [8], in assay [9], in assay [10], in assay [11], in assay [12] and in assay [13] was “inactive” in each case. Further, the Potency entry in [14], in assay [15], in assay [16] and in assay [17] was “inactive” throughout. Also, the max response in assay [3] was -22.8% (inactive) and -7.6% (inactive).

In the case of `O=c1oc(=O)c2cc3c(=O)oc(=O)c3cc12`, the Potency entry in assay [1], in assay [18], in assay [2], in assay [4], in assay [5] and in [6] was “inactive” throughout. In addition, the Potency result in assay [7], in assay [8], in [9], in assay [10], in [11] and in [12] was “inactive” in each case. Moreover, the Potency result in assay [13], in [14], in assay [16], in assay [17] and in assay [19] was “inactive” throughout. In addition, the max response in [3] was 5.31% (inactive) and 2.56% (inactive).

For the compound `O=S(=O)(O)c1ccc(O)cc1`, the Potency entry in assay [1], in assay [2], in [4], in assay [5], in assay [6] and in [7] was “inactive” throughout. Also, the Potency result in [8], in [9], in [10], in assay [11], in assay [12] and in assay [13] was “inactive” throughout. The Potency result in [14], in [15], in assay [20], in [16] and in assay [17] was “inactive” each time. In addition, the max response in assay [3] is 9.46% (inactive) and 3.12% (inactive).

Consider `O=P(O)(O)O`, for which the Potency result in assay [1], in [2], in [4], in assay [5], in assay [6] and in assay [7] was “inactive” in each case. Moreover, the Potency entry in assay [8], in [9], in assay [10], in [11], in [12] and in assay [13] was “inactive” throughout. For the same compound, the Potency entry in assay [14], in [15], in [20], in assay [16] and in assay [17] was “inactive” each time. Moreover, the max response in assay [3] is -1.49% (inactive) and 1.49% (inactive).

As for `Cc1cccc([N+](=O)[O-])c1C`, the Potency entry in assay [1], in [18], in assay [2], in assay [4], in assay [5] and in [6] was “inactive” in each case. Further, the Potency entry in [7], in assay [8], in [9], in [10], in assay [11] and in assay [12] was “inactive” throughout. Also, the Potency entry in [13], in [14], in assay [16] and in [17] was “inactive” throughout. In addition, in assay [3], the max response was 2.52% (inactive) and -15.5% (inactive).

For `CN(C)c1nc(N(C)C)nc(N(C)C)n1`, the Potency result in [1], in assay [2], in assay [4], in assay [5], in assay [6] and in assay [7] was “inactive” each time. The Potency result in assay [8], in [9], in assay [10], in assay [11], in assay [12] and in assay [13] was “inactive” each time. The Potency entry in assay [14], in assay [15], in assay [20], in [16] and in assay [17] was “inactive” in each case. The max response in [3] was -18.5% (inactive) and -1.64% (inactive).

Turning to `COc1cccc2c1C(=O)c1c(O)c3c(c(O)c1C2=O)C[C@@](O)(C(=O)CO)C[C@@H]3O[C@H]1C[C@H](N)[C@H](O)[C@H](C)O1`, the Potency result in assay [1], in assay [2], in assay [4], in assay [8], in assay [9] and in [10] was “inactive” throughout. In addition, the Potency entry in [11], in assay [14], in assay [20], in [16] and in [17] was “inactive” throughout. Also, the Potency in assay [18] is 346 nM (active); in [3], 97.6 nM (active) and 190 nM (active); in [5] it was “inactive and 21.3 µM (active)”; in assay [6], 952 nM (active); in assay [7], “inactive and 21.3 µM (active)”; in assay [12] it was “inactive and 21.3 µM (active)”.

On to `C[C@]12CCC(=O)C=C1CC[C@@H]1[C@@H]2C(=O)C[C@@]2(C)[C@H]1CC[C@]2(O)C(=O)CO`, for which the Potency result in assay [1], in [18], in assay [2], in assay [4], in [5] and in assay [6] was “inactive” throughout. Further, the Potency result in [7], in assay [8], in assay [10], in [11], in assay [12] and in [13] was “inactive” in each case. Also, the Potency result in assay [14], in [15], in assay [20], in assay [16] and in assay [19] was “inactive” in each case. Moreover, the max response in [3] was -10% (inactive) and -11.4% (inactive). Further, in [17], the Potency is 5490 nM (active).

In the case of `CC(C)=CCCC(C)CCO` (stereo not given), the Potency result in assay [1], in [2], in assay [4], in assay [5], in assay [6] and in assay [7] was “inactive” in each case. In addition, the Potency result in assay [8], in [9], in assay [10], in assay [11], in assay [12] and in [13] was “inactive” each time. Moreover, the Potency result in assay [14], in assay [15], in [20], in assay [16], in [17] and in [19] was “inactive” in each case. For the same compound, the max response in [3] was -3.95% (inactive) and 4.54% (inactive).

On to `C=C(C)C(=O)OCCOC(=O)C(=C)C`, for which the Potency result in assay [1], in [2], in [4], in assay [5], in [6] and in assay [7] was “inactive” in each case. The Potency result in [8], in [9], in assay [10], in [11], in assay [12] and in [13] was “inactive” in each case. For the same compound, the Potency result in assay [14], in assay [15], in assay [20], in [16], in assay [17] and in assay [19] was “inactive” throughout. Further, in assay [3], the max response is 7.24% (inactive) and -0.024% (inactive).
